An excerpt weighted towards active compounds, which were near 19% of everything screened.
CHX counter = counter-screen for Shiga toxin inhibitors: cycloheximide protein synthesis inhibition | cell reporter, cycloheximide protein synthesis inhibition counterscreen | max response, % | 300,000 compounds, 12% hits; in the data active = max response mostly above about 13%, no sharp cut-off; inactive = mostly below about 14%; also: read at 38.3 µM for the half of the compounds with a filed dose; 0% is about no effect
Pf growth 48h = inhibits P. falciparum growth in the first generation, 48 h; P. falciparum luciferase growth in erythrocytes, 48 h; Potency, µM (titrated, usually from 28.7 µM), for inactives: top-dose activity change, negative = inhibition, usual class: inhibitors; 310,000 compounds, 5.9% hits; AID 504832; also: potency is read from the fitted curve at half-maximal effect; % is scaled to controls: 0 for no effect and ±100 for the full control effect
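Compounds are pin-transferred into medium, infected erythrocytes (2% hematocrit, 0.1% parasitemia final) are added, and plates sit one parasite generation at 37 C in 5% CO2. Detection reagent is then added and luminescence measured.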
Pf growth 96h = P. falciparum growth inhibition at 96 hours. 320,000 compounds, 6.9% hits. Potency, µM (series often up to 28.7 µM), for the others: top-dose activity change, negative = inhibition, actives largely listed as inhibitors. AID 504834. P. falciparum luciferase reporter growth, 96 h; also: potency is read from the fitted curve at half-maximal effect; % is scaled to controls: 0 for no effect and ±100 for the full control effect
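Delayed-death screen, second-generation endpoint: infected erythrocytes, 2% hematocrit, 0.05% parasitemia final; 96 hours at 37 C, 5% CO2; luciferase detection reagent; luminescence decrease equals reduced growth.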
Marburg entry inh = inhibitors of Marburg virus binding or cell entry. Marburg virus pseudotyped entry inhibition, cell reporter. Potency, µM (titrated, usually from 37.8 µM), for inactives: at the top dose activity change, negative = inhibition, actives largely listed as inhibitors. 300,000 compounds, 1.8% hits. AID 540276; calls by dose curve; tested in HEK293 cells; also: potency is read from the fitted curve at half-maximal effect; % is scaled to controls: 0 for no effect and ±100 for the full control effect
LASV entry inh = blocks Lassa virus binding to or entry into cells. Lassa virus pseudotype entry inhibition, cell reporter. Potency, µM (top dose mostly 37.9 µM), for the others: at the highest dose activity change, negative = inhibition, actives largely listed as inhibitors. 300,000 compounds, 1.2% hits. AID 540256; calls by dose curve; tested in HEK293 cells; also: potency is read from the fitted curve at half-maximal effect; % is scaled to controls: 0 for no effect and ±100 for the full control effect; nearly all actives have a fitted effect of over 50% in size
Shiga toxin inh = inhibitors of Shiga toxin in Vero cells; 290,000 compounds, 9.2% hits; Vero cells, Shiga toxin protein synthesis inhibition reporter; inhibition, % at 38.7 µM; in the data active = inhibition mostly above about 28%, no sharp cut-off; inactive = mostly below about 43%; also: 0% is about no effect
The depositor's hits bear a star; [ ] = remark or other dose. Unless noted, calls follow the shape of the dose curve; as a rule, active = well fitted inhibition curve with a large enough effect; inconclusive = small, poorly fitted or top-dose-only effect, or another doubt; inactive = no such curve, though single readings can be large or run the other way.

Results for CCCc1nc2ccccc2c(=O)n1/N=C/c1c(C)[nH]n(-c2ccc(C)cc2)c1=O ?
CHX counter: 9; Pf growth 48h: -29%; Pf growth 96h: 3.7µM*; Marburg entry inh: inconclusive; LASV entry inh: inconclusive; Shiga toxin inh: 11

How did COC(=O)c1ccc(C(=O)NC(=S)Nc2nc3c(s2)CCCC3)cc1 do in these assays?
CHX counter: 20*; Pf growth 48h: 88%; Pf growth 96h: inactive; Marburg entry inh: inconclusive; LASV entry inh: inconclusive; Shiga toxin inh: 63

What do the screens show for `CCOc1ccccc1NC(=O)CN(C)S(=O)(=O)c1ccc(C(=O)N2CCOCC2)s1`?
LASV entry inh: -2%[46.1 µM]

What do the screens show for `Cc1nc(-c2ccc3c(c2)OCCCO3)cs1`?
CHX counter: 45*; Pf growth 48h: 333%; Pf growth 96h: 231%; Marburg entry inh: -17%; LASV entry inh: inconclusive; Shiga toxin inh: 87*

Results for C=CCN1CCN(C(=O)c2cc3c(s2)CCC(CC)C3)CC1 (centres undefined) ?
CHX counter: 37*; Pf growth 48h: 21%; Pf growth 96h: 3%; Marburg entry inh: inconclusive; LASV entry inh: -7%[46.1 µM]; Shiga toxin inh: 50*

What do the screens show for `COc1cc(NC(=O)c2ccccc2)cc(OC)c1`?
CHX counter: 30*; Pf growth 48h: inactive; Marburg entry inh: -18%; LASV entry inh: 1%; Shiga toxin inh: 48

What do the screens show for `CCCCc1cc(=O)oc2cc(OCC(=O)NCc3ccccn3)ccc12`?
CHX counter: 4; Pf growth 48h: 6%; Pf growth 96h: -5%; Marburg entry inh: 23%[46.1 µM]; LASV entry inh: -17%[46.1 µM]; Shiga toxin inh: -6

What do the screens show for `O=C(NCCC1=CCCCC1)c1ccc2c(c1)ncn2-c1cccc(Cl)c1`?
LASV entry inh: 16%[46.1 µM]

How did Cc1cc(C(F)(F)F)nn1CC(=O)NCc1ccccc1 do in these assays?
CHX counter: -7; Pf growth 96h: 7.4µM*; Marburg entry inh: -2%; LASV entry inh: 19%; Shiga toxin inh: -15

Results for CC(C)(C)SCCNC(=O)CN1C(=O)c2ccccc2S1(=O)=O ?
CHX counter: -2; Pf growth 48h: inconclusive; Pf growth 96h: 13%; Marburg entry inh: -26%; LASV entry inh: -1%; Shiga toxin inh: -4

Results for CCn1ccnc1CN1CCC(n2nccc2NC(=O)CCc2ccccc2)CC1 ?
CHX counter: 9; Pf growth 48h: 46%; Pf growth 96h: 8.3µM*; Marburg entry inh: 16%; LASV entry inh: 4%; Shiga toxin inh: 19

How did C=CCN(CC=C)C(=O)c1cccc(S(=O)(=O)N2c3ccccc3CC2C)c1 (centres undefined) do in these assays?
CHX counter: -1; Pf growth 48h: 2.3µM*; Pf growth 96h: inconclusive; Shiga toxin inh: -7

Results for COc1ccc(OC)c(C2(O)CSC(=Nc3cccnc3)N2Cc2ccco2)c1 (centres undefined) ?
CHX counter: 5; Pf growth 48h: 12µM*; Pf growth 96h: 4.7µM*; Marburg entry inh: -13%[46.1 µM]; LASV entry inh: -27%; Shiga toxin inh: -2

How did O=C(C[n+]1cccc(NC(=O)c2ccccc2)c1)c1cccc([N+](=O)[O-])c1 do in these assays?
CHX counter: 8; Pf growth 48h: inconclusive; Pf growth 96h: inconclusive; Marburg entry inh: -26%[46.1 µM]; LASV entry inh: 23%[46.1 µM]; Shiga toxin inh: 19

What do the screens show for `S=C(NCc1cccnc1)Nc1cccc2ccccc12`?
CHX counter: 5; Pf growth 48h: -10%; Pf growth 96h: -25%; Marburg entry inh: 4%; LASV entry inh: 3%; Shiga toxin inh: -1

What do the screens show for `CC(C)Cc1nnc(NC(=O)c2cc3c(s2)CCC3)s1`?
CHX counter: 17*; Pf growth 48h: -152%; Pf growth 96h: 96%; Marburg entry inh: -2%; LASV entry inh: inconclusive; Shiga toxin inh: 55*

Results for COCCN(CCOC)C(=O)c1cc2c(=O)n3ccccc3nc2s1 ?
CHX counter: 34*; Pf growth 48h: 34%; Pf growth 96h: 3%; Marburg entry inh: inconclusive; LASV entry inh: 1%; Shiga toxin inh: 23

How did O=C(/C=C/c1ccccc1)NCc1cccnc1 do in these assays?
CHX counter: 3; Pf growth 48h: 14%; Pf growth 96h: 231%; Marburg entry inh: 10%[46.1 µM]; LASV entry inh: 12%; Shiga toxin inh: 1

What do the screens show for `O=C(Nc1ccc(N2CCCCC2)cc1)c1ccc([N+](=O)[O-])o1`?
CHX counter: 35*; Pf growth 48h: -23%; Pf growth 96h: inconclusive; Marburg entry inh: inconclusive; LASV entry inh: inconclusive; Shiga toxin inh: 104*

Results for COc1ccccc1C(CNc1ncccc1[N+](=O)[O-])N(C)C (centres undefined) ?
CHX counter: 6; Pf growth 48h: -27%; Pf growth 96h: 10%; Marburg entry inh: -14%[46.1 µM]; LASV entry inh: 28%; Shiga toxin inh: -6

How did Cn1c(=O)n(Cc2ccccc2)c(=O)c2c1nc1n2CCCN1Cc1ccccc1 do in these assays?
CHX counter: -2; Pf growth 48h: inconclusive; Pf growth 96h: inconclusive; Marburg entry inh: inconclusive; LASV entry inh: -4%; Shiga toxin inh: -1

Results for CC(=O)Nc1ccc(S(=O)(=O)N2CCN=C2c2ccccc2)cc1 ?
CHX counter: 0; Pf growth 48h: -19%; Pf growth 96h: 15µM*; Shiga toxin inh: -17

What do the screens show for `CC(C)[C@H](NC(=O)OC(C)(C)C)C(=O)N1CCC(C(=O)N[C@@H](C)C(=O)Nc2ccc(F)cc2)CC1`?
CHX counter: -2; Pf growth 48h: -13%; Pf growth 96h: 0%; Shiga toxin inh: 33

What do the screens show for `Cc1cc(C(=O)Nc2cccc(C(=O)O)c2)oc1C`?
CHX counter: 38*; Pf growth 48h: 162%; Pf growth 96h: 47%; Marburg entry inh: inconclusive; LASV entry inh: 3.5µM*; Shiga toxin inh: 81*

How did Cc1cc(C(=O)Nc2nc3c(C)cccc3s2)c(C)o1 do in these assays?
CHX counter: 19*; Pf growth 48h: 19%; Pf growth 96h: 45%; Marburg entry inh: -12%; LASV entry inh: 10%; Shiga toxin inh: 11

Results for C/C(=N\NC(=O)c1ccc(Cl)c(Cl)c1)c1ccccn1 ?
CHX counter: 8; Pf growth 48h: 0.59µM*; Pf growth 96h: inconclusive; Marburg entry inh: inconclusive; LASV entry inh: 5.6µM*; Shiga toxin inh: 5

How did CCc1cccc(NC(=O)CNC(=O)N2CC(=O)Nc3ccccc32)c1 do in these assays?
CHX counter: 26*; Pf growth 48h: 25%; Pf growth 96h: 31%; Shiga toxin inh: -2

Results for CCN(CC)C(=O)c1ccccc1NC(=O)c1ccccc1SC ?
CHX counter: -1; Pf growth 48h: -1%; Pf growth 96h: 23%; Marburg entry inh: -28%[46.1 µM]; LASV entry inh: inconclusive; Shiga toxin inh: -7

Results for O=C(Nc1ccccc1)c1cn2ccccc2n1 ?
CHX counter: 7; Pf growth 48h: 38%; Pf growth 96h: 338%; Shiga toxin inh: 7

How did O=S1CCCS[C@@H]1c1cccnc1 (some centres undefined) do in these assays?
Marburg entry inh: -8%

Source: PubChem
